Assay results reported in PubChem BioAssay (Tox21).
Results filed as inconclusive are left out. The source made the active and inactive calls. Unless noted, the call rests on the fitted dose curve.

What was measured:
[1] = Nuclear factor erythroid 2-related factor 2/antioxidant responsive element (Nrf2/ARE) small molecule agonists: qHTS cell viability counter screen in human keratinocytes (AID 1919968; active means well fitted curve in the direction sought with a large enough effect in the repeat runs; an effect the other way counts as inactive or inconclusive; further: nearly all actives have a fitted effect of over 55% in size)
Procedure, shortened: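 Measured as CellTiter-Fluor fluorescence, this readout tracks cytotoxicity in the same wells as the ARE-luciferase screen. HaCaT reporter cells (1,500/well) received compounds after a 5 h pre-incubation and were exposed for 23 h.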

[2] = Nuclear factor erythroid 2-related factor 2/antioxidant responsive element (Nrf2/ARE) small molecule agonists: luciferase reporter gene qHTS assay in human keratinocytes (AID 1919969); further: nearly all actives have a fitted effect of over 35% in size
[3] = target: Gonadotropin-releasing hormone receptor (Homo sapiens) (UniProt P30968); test: Human gonadotropin-releasing hormone receptor (GnRHR) small molecule agonists, calcium flux assay in GnRHR-HEK293 cells (AID 1920063); further: nearly all actives have a fitted effect of over 35% in size
Procedure, shortened: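 Fluorescence kinetics (480 nm excitation, 540 nm emission; 3 min, 1 s steps) report calcium mobilisation in human GnRHR-HEK293 cells in agonist mode. Dye incubation: 1 h, 37 C.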

[4] = target: KiSS-1 receptor (Homo sapiens) (UniProt Q969F8); test: Human kisspeptin (KISS1R) small molecule agonists, calcium flux assay in KISS1R-HEK293 cells (AID 1920064; active means well fitted curve in the direction sought with a large enough effect in the repeat runs; an effect the other way counts as inactive or inconclusive)
Procedure, shortened: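 Measures KISS1R agonism through calcium-sensitive dye fluorescence in stably transfected HEK293 cells, read for 3 min after pin-tool compound delivery; 15-point titrations in triplicate.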

[5] = p53 small molecule agonists, cell-based qHTS assay with human liver microsomes (AID 1963577)
Procedure, shortened: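 p53RE-bla reporter cells were pre-incubated 5 h at 37 C, then treated with compounds plus human liver microsomes (0.5 mg/mL final) and NADPH (0.5 mg/mL final) for 16 h at 37 C. Beta-lactamase activity was read by LiveBLAzer fluorescence after 2 h at room temperature.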

[6] = p53 small molecule agonists, cell-based qHTS assay with rat liver microsomes (AID 1963578)
Procedure, shortened: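 p53RE-bla cells were exposed to compounds together with rat liver microsomes (0.5 mg/mL final) and NADPH (0.5 mg/mL final) for 16 h at 37 C, then read by LiveBLAzer beta-lactamase fluorescence after 2 h at room temperature.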

[7] = p53 small molecule agonists, cell-based qHTS assay with human liver microsomes: qHTS cell viability counter screen (AID 1963579); further: nearly all actives have a fitted effect of over 45% in size
Procedure, shortened: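 p53RE-bla cells (4,000/well) were pre-incubated 5 h at 37 C, then given compounds in DMSO plus human liver microsomes (0.5 mg/mL final) and NADPH (0.5 mg/mL final) for 16 h at 37 C. Viability was read by CellTiter-Glo luminescence.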

[8] = p53 small molecule agonists, cell-based qHTS assay with rat liver microsomes: qHTS cell viability counter screen (AID 1963580); further: nearly all actives have a fitted effect of over 45% in size
Procedure, shortened: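 Viability is assessed in parallel with the p53 reporter read: HCT-116 p53RE-bla cells receive compounds plus rat microsomes and NADPH (0.5 mg/mL final apiece), incubate 16 h at 37 C, and then CellTiter-Glo luminescence is recorded.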

[9] = p53 small molecule agonists, cell-based qHTS assay: qHTS cell viability counter screen (AID 1963581); further: nearly all actives have a fitted effect of over 45% in size
Procedure, shortened: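 In the same plates used for the p53 bla reporter, HCT-116 cells given compounds for 16 h at 37 C received CellTiter-Glo; luminescence was recorded 30 min later at room temperature.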

[10] = p53 small molecule agonists, cell-based qHTS assay (AID 1963582; active means well fitted activation curve with a large enough effect in the signal ratio in the repeat runs, not every such curve was filed as active; the % refers to the signal ratio; further: potency means the concentration at half of the fitted maximal effect)
Procedure, shortened: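 Compounds are pin-transferred in DMSO onto p53RE-bla cells and incubated 16 h at 37 C. The B/G FRET beta-lactamase substrate is then applied for 2 h at RT and fluorescence recorded.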

[11] = target: 5-hydroxytryptamine receptor 2A (Homo sapiens) (UniProt P28223); test: 5-hydroxytryptamine receptor 2A (HTR2A) small molecule antagonists, cell-based qHTS assay (AID 1963586); further: nearly all actives have a fitted effect of over 45% in size
Procedure, shortened: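 Antagonist-mode intracellular calcium assay: DOI (4 nM) added after 5 min compound pre-incubation at room temperature to dye-loaded HTR2A-CHO cells. Fluorescence followed for 3 min, sampled every second.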

[12] = target: 5-hydroxytryptamine receptor 2A (Homo sapiens) (UniProt P28223); test: 5-hydroxytryptamine receptor 2A (HTR2A) small molecule agonists, cell-based qHTS assay (AID 1963587); further: nearly all actives have a fitted effect of over 30% in size
Procedure, shortened: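 CHO cells stably expressing human HTR2A, plated 18 h, loaded with calcium dye 1 h at 37 C. Agonist mode: compounds added and intracellular calcium fluorescence recorded kinetically for 2 min at 1 sec intervals.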

[13] = target: Muscarinic acetylcholine receptor M1 (Homo sapiens) (UniProt P11229); test: Cholinergic receptor muscarinic 1 (CHRM1) small molecule antagonists, cell-based qHTS assay (AID 1963588); further: nearly all actives have a fitted effect of over 40% in size
Procedure, shortened: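 CHRM1-CHO calcium-flux assay, antagonist mode. Cells were seeded 18 h, dye-loaded 1 h at 37 C and given compound for 5 min at RT, then acetylcholine was added at 50nM. FDSS fluorescence was read 3 min; 15 concentrations, three runs.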

[14] = target: Muscarinic acetylcholine receptor M1 (Homo sapiens) (UniProt P11229); test: Cholinergic receptor muscarinic 1 (CHRM1) small molecule agonists, cell-based qHTS assay (AID 1963589); further: nearly all actives have a fitted effect of over 35% in size
Procedure, shortened: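 Each compound was tested at 15 concentrations across three independent runs on dye-loaded CHO cells stably expressing human CHRM1, reading intracellular calcium fluorescence kinetically at 1 sec intervals.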

[15] = cAMP Responsive Elements (CRE) small molecule agonists, cell-based qHTS assay (AID 1963590)
Procedure, shortened: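 Cell line: CRE-bla HEK 293T; medium DMEM/10% dialyzed FBS/0.1 mM NEAA/1 mM pyruvate/25 mM HEPES; 3 h compound exposure; beta-lactamase FRET readout after 2 h substrate loading at RT.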

[16] = cAMP Responsive Elements (CRE) small molecule antagonists, cell-based qHTS assay (AID 1963591; active means well fitted inhibition curve with a large enough effect in the signal ratio in the repeat runs, not every such curve was filed as active; the % refers to the signal ratio)
Procedure, shortened: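 Inhibition of NKH477-driven (0.25 uM final) CRE-beta-lactamase signal in HEK293T cells, 3 h compound exposure at 37 °C, detected by FRET substrate fluorescence.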

[17] = target: Beta-2 adrenergic receptor (Homo sapiens) (UniProt P07550); test: Adrenergic beta2 receptor (ADRB2) small molecule antagonists, cell-based qHTS assay (AID 1963592); further: nearly all actives have a fitted effect of over 50% in size; further: potency means the concentration at half of the fitted maximal effect
Procedure, shortened: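 Cells (CHO, stable ADRB2 overexpression) incubated 18-20hr at 37C; compounds added from DMSO; agonist mix (1nM isoproterenol, 100uM IBMX, 25uM Ro-20-1724) added; 0.5hr RT; d2-cAMP and anti-cAMP-cryptate added; 1hr RT; 665/615 nm read.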

[18] = target: Beta-2 adrenergic receptor (Homo sapiens) (UniProt P07550); test: Adrenergic beta2 receptor (ADRB2) small molecule agonists, cell-based qHTS assay (AID 1963593);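 further: CHO cells stably overexpressing human ADRB2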
Procedure, shortened: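 CHO cells stably over-expressing ADRB2 were plated overnight at 37C, then dosed with compounds plus a stimulation mix containing 100uM IBMX and 25uM Ro-20-1724 for 0.5hr at room temperature. cAMP was measured by HTRF competition, 1hr.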

[19] = target: D(2) dopamine receptor (Homo sapiens) (UniProt P14416); test: Dopamine D2 receptor (DRD2) small molecule agonists, cell-based qHTS assay (AID 1963594); further: nearly all actives have a fitted effect of over 35% in size
Procedure, shortened: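 HEK293 cells stably expressing human DRD2, pre-treated with PDE inhibitor Ro20-1724 (0.1 mM final) and compound 10 min at room temperature, then stimulated with NKH477 (200nM […]) for 30 min. cAMP read by HTRF (665/620 nm).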

[20] = target: D(2) dopamine receptor (Homo sapiens) (UniProt P14416); test: Dopamine D2 receptor (DRD2) small molecule antagonists, cell-based qHTS assay (AID 1963595; active means well fitted inhibition curve with a large enough effect in the signal ratio in the repeat runs, with a control signal flat; the % refers to the signal ratio; further: potency means the concentration at half of the fitted maximal effect)
Procedure, shortened: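 Antagonist mode in DRD2-HEK293 cells: after compound addition with 0.1 mM Ro20-1724, cells received quinpirole (12 nM) and NKH477 (200 nM) for 30 min at room temperature; HTRF cAMP read after 1 h detection.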

Measured: Potency

Chain of Beta-2 adrenergic receptor (Homo sapiens) (P07550 whole entry, looked up): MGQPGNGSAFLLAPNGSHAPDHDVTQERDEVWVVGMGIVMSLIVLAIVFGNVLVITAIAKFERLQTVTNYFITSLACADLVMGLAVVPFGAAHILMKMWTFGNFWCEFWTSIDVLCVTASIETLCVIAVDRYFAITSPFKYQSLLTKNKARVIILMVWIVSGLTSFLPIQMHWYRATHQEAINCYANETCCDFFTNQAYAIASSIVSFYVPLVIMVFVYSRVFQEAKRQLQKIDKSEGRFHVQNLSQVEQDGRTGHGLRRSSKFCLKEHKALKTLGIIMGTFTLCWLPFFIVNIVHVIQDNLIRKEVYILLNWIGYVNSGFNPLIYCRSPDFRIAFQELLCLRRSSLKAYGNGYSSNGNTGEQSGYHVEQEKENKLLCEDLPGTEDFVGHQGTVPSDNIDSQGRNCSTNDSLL
Chain of Muscarinic acetylcholine receptor M1 (Homo sapiens) (P11229 whole entry, looked up): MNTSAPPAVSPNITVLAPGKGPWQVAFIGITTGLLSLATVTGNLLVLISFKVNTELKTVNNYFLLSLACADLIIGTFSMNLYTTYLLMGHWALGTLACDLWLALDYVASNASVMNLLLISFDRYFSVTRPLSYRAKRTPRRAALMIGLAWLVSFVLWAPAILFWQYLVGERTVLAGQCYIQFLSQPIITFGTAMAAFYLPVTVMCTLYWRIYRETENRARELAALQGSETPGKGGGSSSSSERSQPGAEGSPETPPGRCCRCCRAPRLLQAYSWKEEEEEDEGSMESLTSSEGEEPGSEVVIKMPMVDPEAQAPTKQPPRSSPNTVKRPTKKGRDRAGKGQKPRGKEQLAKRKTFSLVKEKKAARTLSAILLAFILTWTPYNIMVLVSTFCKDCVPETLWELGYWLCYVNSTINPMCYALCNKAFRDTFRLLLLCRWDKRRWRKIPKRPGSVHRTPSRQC
Chain of D(2) dopamine receptor (Homo sapiens) (P14416 whole entry, looked up): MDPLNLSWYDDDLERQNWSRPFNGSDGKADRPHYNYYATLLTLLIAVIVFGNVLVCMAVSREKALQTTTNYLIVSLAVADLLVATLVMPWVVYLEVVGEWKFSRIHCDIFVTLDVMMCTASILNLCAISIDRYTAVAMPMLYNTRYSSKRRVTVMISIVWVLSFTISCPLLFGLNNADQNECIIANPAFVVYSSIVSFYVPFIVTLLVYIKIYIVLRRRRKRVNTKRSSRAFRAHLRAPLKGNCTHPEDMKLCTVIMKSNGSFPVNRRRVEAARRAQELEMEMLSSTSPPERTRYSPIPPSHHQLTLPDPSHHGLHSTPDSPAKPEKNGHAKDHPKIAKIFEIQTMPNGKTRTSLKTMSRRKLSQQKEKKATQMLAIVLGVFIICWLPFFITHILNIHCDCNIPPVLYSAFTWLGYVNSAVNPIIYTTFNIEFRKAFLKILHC
Chain of Gonadotropin-releasing hormone receptor (Homo sapiens) (P30968 whole entry, looked up): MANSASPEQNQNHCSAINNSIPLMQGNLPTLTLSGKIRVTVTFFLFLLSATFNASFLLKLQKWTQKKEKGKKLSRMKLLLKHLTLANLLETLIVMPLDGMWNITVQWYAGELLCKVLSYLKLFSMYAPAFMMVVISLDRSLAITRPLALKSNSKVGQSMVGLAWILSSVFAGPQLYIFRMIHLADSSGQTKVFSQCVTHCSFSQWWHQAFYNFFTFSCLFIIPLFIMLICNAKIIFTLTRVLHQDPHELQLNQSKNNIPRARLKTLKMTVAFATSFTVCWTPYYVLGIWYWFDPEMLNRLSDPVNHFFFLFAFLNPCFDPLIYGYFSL
Chain of 5-hydroxytryptamine receptor 2A (Homo sapiens) (P28223 whole entry, looked up): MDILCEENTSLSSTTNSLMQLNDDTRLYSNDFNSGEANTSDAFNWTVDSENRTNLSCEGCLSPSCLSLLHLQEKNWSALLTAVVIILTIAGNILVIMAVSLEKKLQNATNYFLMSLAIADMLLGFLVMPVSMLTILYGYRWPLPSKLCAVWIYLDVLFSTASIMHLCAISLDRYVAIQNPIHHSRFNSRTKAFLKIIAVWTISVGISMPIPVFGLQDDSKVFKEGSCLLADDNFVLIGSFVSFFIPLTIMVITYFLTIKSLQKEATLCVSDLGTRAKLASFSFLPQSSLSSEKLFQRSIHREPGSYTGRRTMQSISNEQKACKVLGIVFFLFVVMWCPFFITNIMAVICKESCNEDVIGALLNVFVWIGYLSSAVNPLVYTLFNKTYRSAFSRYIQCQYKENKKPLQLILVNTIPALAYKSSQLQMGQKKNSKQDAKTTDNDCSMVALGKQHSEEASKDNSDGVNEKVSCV
Chain of KiSS-1 receptor (Homo sapiens) (Q969F8 whole entry, looked up): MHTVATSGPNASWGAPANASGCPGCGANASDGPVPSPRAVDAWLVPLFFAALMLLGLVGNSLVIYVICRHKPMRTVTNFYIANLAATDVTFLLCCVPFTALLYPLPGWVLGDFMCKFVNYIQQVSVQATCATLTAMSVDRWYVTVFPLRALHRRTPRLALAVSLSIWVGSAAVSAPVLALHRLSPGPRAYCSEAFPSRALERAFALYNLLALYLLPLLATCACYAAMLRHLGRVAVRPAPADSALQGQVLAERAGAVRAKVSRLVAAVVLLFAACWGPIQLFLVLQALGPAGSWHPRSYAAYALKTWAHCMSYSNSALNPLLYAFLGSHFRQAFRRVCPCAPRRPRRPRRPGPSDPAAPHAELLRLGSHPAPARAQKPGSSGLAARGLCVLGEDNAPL

O=[Si]=O
inactive: all assays above

Cc1c(C(=O)c2c[nH]n(C)c2=O)ccc(S(C)(=O)=O)c1C1=NOCC1
inactive: all assays above

NC(=O)Cc1cccc(C(=O)c2ccccc2)c1N
not listed: [9] | [13] | [18]
inactive: all other assays above

CC(C)(C)NCC(O)COc1ccccc1OCC1CCCO1 (stereo not drawn)
active: [17] 0.0266 µM
not listed: [18]
inactive: all other assays above

C=CC(=O)NCOCC(C)C
not listed: [10] | [15]
inactive: all other assays above

C[CH2][Ge]([Cl])([CH2]C)[CH2]C
not listed: [18]
inactive: all other assays above

CC1(C)COCN1
not listed: [18]
inactive: all other assays above

NC/C=C/C(=O)O
not listed: [10] | [14] | [17]
inactive: all other assays above

O=C(O)c1ccccc1OP(=O)(O)O
not listed: [15] | [18]
inactive: all other assays above

COc1cc(/C=C/C(N)=O)cc(OC)c1OC
not listed: [18]
inactive: all other assays above

c1ccc2c(c1)Oc1ccccc1S2
not listed: [10] | [14] | [15]
inactive: all other assays above

CCC(OCCCOC)OC(C)=O (stereo not drawn)
not listed: [12]
inactive: all other assays above

Cc1ccc2n[nH]nc2c1
not listed: [18]
inactive: all other assays above

CC(C)(C)C(=O)OCOP(=O)(COCCn1cnc2c(N)ncnc21)OCOC(=O)C(C)(C)C
active: [10] 7.93 µM | [20] 13.3 µM
not listed: [16] | [18]
inactive: all other assays above

CCCC(=O)Nc1ccc(O)c(C(C)=O)c1
not listed: [18]
inactive: all other assays above
